Drawing on PubChem BioAssay (NCATS), this text covers Potency for 35 molecules.

Results filed as inconclusive are left out. Calls of active or inactive are those of the source. The call rests on the fitted dose curve; in most records, active means well fitted cell-killing curve with a large enough effect; inconclusive means small, poorly fitted or top-dose-only effect, or effect the other way; inactive means no such curve, though single readings can be large or run the other way.
Potency means the concentration at half of the fitted maximal effect.

A short description of the first assay: Quantitative High-Throughput drug screen in 47 multiple myeloma cell lines against the NCATS MIPE library collection: KMS34_JCRB cell viability assay (AID 1918985). Further: nearly all actives have a fitted effect of over 40% in size. The note with it: KMS34 myeloma viability, CellTiter-Glo ATP luminescence, 48 h; series mostly up to 45.8 µM. The method, boiled down: (§1)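 MIPE 4.0 approved/investigational drugs; 500 cells/well; 48 h 37 °C humidified 5% CO2; CTG luminescence readout; DMSO = 100%, media = 0% viability.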
On to `CC=C1NC(=O)[C@H]2CSSCCC=C[C@H](CC(=O)N[C@H](C(C)C)C(=O)N2)OC(=O)[C@H](C(C)C)NC1=O`, for which the Potency was 0.0264 µM (active).

Regarding `O=C(Nc1nc2cccc(-c3ccc(CN4CCS(=O)(=O)CC4)cc3)n2n1)C1CC1`, the Potency was 8.33 µM (active).

As to `COCCn1c2c([n+](Cc3cnccn3)c1C)C(=O)c1ccccc1C2=O`, the Potency is 0.0053 µM (active).

In the case of `CCc1c2c(nc3ccc(O)cc13)-c1cc3c(c(=O)n1C2)COC(=O)[C@]3(O)CC`, the Potency was 0.264 µM (active).

`CCC[C@H](NC(=O)C(C#N)=Cc1cccc(Br)n1)c1ccccc1`: the Potency is 4.69 µM (active).

For `CC(NCc1ccc2c(c1)nc(NC(=O)c1ccc(-c3cn[nH]c3)s1)n2CC(C)(C)O)C(C)(C)C` (stereo not given), the Potency was 0.372 µM (active).

As to `CNC(=O)c1c(F)cccc1Nc1nc(Nc2cc3c(cc2OC)CCN3C(=O)CN(C)C)nc2[nH]ccc12`, the Potency is 8.33 µM (active).

`CC(C)CC(=O)Nc1n[nH]c2c1CN(C(=O)C1CCN(C)CC1)C2(C)C`: the Potency is 1.18 µM (active).

Turning to `COc1cc2c(cc1-c1c(C)noc1C)ncc1[nH]c(=O)n([C@H](C)c3ccccn3)c12`, the Potency was 0.469 µM (active).

As to `COc1cc(=C2C=c3ccccc3=N2)[nH]c1=Cc1[nH]c(C)cc1C`, the Potency is 1.48 µM (active).

With `Nc1nc(Nc2ccc(S(N)(=O)=O)cc2)nn1C(=O)c1c(F)cccc1F`, the Potency is 8.33 µM (active).

Regarding `NC(=O)c1c(OCc2c(F)cc(Br)cc2F)nsc1NC(=O)NCCCCN1CCCC1`, the Potency was 20.9 µM (active).

On to `CCOC(=O)C1=C(C)NC2=C(C(=O)CC(C)(C)C2)C1c1ccc(-c2ccccc2)cc1` (stereo not given), for which the Potency was 18.7 µM (active).

As for `Nc1cc(C(F)(F)F)c(-c2cc(N3CCOCC3)nc(N3CCOCC3)n2)cn1`, the Potency is 0.833 µM (active).

For `O=C(Nc1cn[nH]c1-c1nc2ccc(CN3CCOCC3)cc2[nH]1)NC1CC1`, the Potency was 0.418 µM (active).

As for `C[C@@]12O[C@@H](C[C@]1(O)CO)n1c3ccccc3c3c4c(c5c6ccccc6n2c5c31)CNC4=O`, the Potency was 0.526 µM (active).

Consider `CNC(=O)c1cc(Oc2ccc(NC(=O)Nc3cc(C(C)(C)C)nn3-c3ccc4ncccc4c3)c(F)c2)ccn1`, for which the Potency was 7.43 µM (active).

Consider `O=C(CCCCCCC(=O)Nc1ccc([C@H]2O[C@@H](CSc3nc(-c4ccccc4)c(-c4ccccc4)o3)C[C@@H](c3ccc(CO)cc3)O2)cc1)NO`, for which the Potency was 6.62 µM (active).

Consider `O=C(NCCCNc1nc(Nc2cccc(NC(=O)N3CCCC3)c2)ncc1I)c1cccs1`, for which the Potency is 1.05 µM (active).

With `NC1(Cc2ccc(Cl)cc2)CCN(c2ncnc3[nH]ccc23)CC1`, the Potency is 7.43 µM (active).

Take `CC(C)[C@H](C(=O)Nc1ccc(C(=O)NO)cc1)c1ccccc1`: the Potency was 0.264 µM (active).

In the case of `COC(=O)Nc1ccc(-c2nc(N3CCOCC3)c3cnn(C4CCN(Cc5cccnc5)CC4)c3n2)cc1`, the Potency is 0.059 µM (active).

With `C#Cc1cccc(Nc2ncnc3cc(OC)c(OCCCCCCC(=O)NO)cc23)c1`, the Potency was 1.05 µM (active).

With `CCC1=C[C@@H]2CN(C1)Cc1c([nH]c3ccccc13)[C@@](C(=O)OC)(c1cc3c(cc1OC)N(C)[C@@H]1[C@@](O)(C(=O)OC)[C@H](OC(C)=O)[C@]4(CC)C=CCN5CC[C@]31[C@@H]54)C2`, the Potency was 0.0166 µM (active).

Consider `CN1CCN(Cc2ccc(NC(=O)Nc3ccc(Oc4cc(NC(=O)C5CC5)ncn4)cc3)cc2C(F)(F)F)CC1`, for which the Potency was 0.332 µM (active).

With `C=CC(=O)Nc1cc2c(Nc3ccc(F)c(Cl)c3)ncnc2cc1OCCCN1CCOCC1`, the Potency is 14.8 µM (active).

For `O=C(Cc1ccc(-c2ccc(OCCN3CCOCC3)cc2)cn1)NCc1ccccc1`, the Potency was 0.0148 µM (active).

Regarding `CC(C)c1ccc(Cn2ccc3c4c(N)nc(NC5CC5)nc4ccc32)cc1`, the Potency was 3.32 µM (active).

For `COCCOc1ccc2c(c1)ncn2-c1ccc2cccc(N3CCC(N)CC3)c2n1`, the Potency is 0.372 µM (active).

For `Cc1ccc(-c2ncn(-c3ccc(Nc4nccc(-c5cccc(N6CCOCC6)c5)n4)cc3)n2)cn1`, the Potency is 0.166 µM (active).

Turning to `CC[C@@]1(O)C(=O)OCc2c1cc1n(c2=O)Cc2cc3cc(O)ccc3nc2-1`, the Potency is 1.18 µM (active).

Take `c1cc(-c2cnn3cc(-c4ccc(OCCN5CCCCC5)cc4)cnc23)ccn1`: the Potency is 13.2 µM (active).

As for `CC(C)c1cnn2c(NCc3ccccc3)cc(N[C@@H](CO)[C@H](O)CO)nc12`, the Potency is 0.662 µM (active).

On to `C[C@@H](Oc1cc(-c2cnn(C3CCNCC3)c2)cnc1N)c1c(Cl)ccc(F)c1Cl`, for which the Potency is 11.8 µM (active).

As to `COc1cccc2nc(-c3cccs3)nc(NN3C(=O)C=C(C)C3=O)c12`, the Potency is 0.0296 µM (active).

The next assay is described as follows: Quantitative High-Throughput drug screen in 47 multiple myeloma cell lines against the NCATS MIPE library collection: OCIMY7_PLB cell viability assay (AID 1918987). Further: nearly all actives have a fitted effect of over 65% in size. The settings on record: OCI-MY7 myeloma viability, CellTiter-Glo ATP, 48 h; series mostly up to 45.8 µM. The method, boiled down: as §1
A general note: Cellular ATP, detected with luciferase, serves as a proxy for viable cell number.
In the case of `CC=C1NC(=O)[C@H]2CSSCCC=C[C@H](CC(=O)N[C@H](C(C)C)C(=O)N2)OC(=O)[C@H](C(C)C)NC1=O`, the Potency was 0.059 µM (active).

As to `O=C(Nc1nc2cccc(-c3ccc(CN4CCS(=O)(=O)CC4)cc3)n2n1)C1CC1`, the Potency is 9.35 µM (active).

Take `COCCn1c2c([n+](Cc3cnccn3)c1C)C(=O)c1ccccc1C2=O`: the Potency was 0.296 µM (active).

`CCc1c2c(nc3ccc(O)cc13)-c1cc3c(c(=O)n1C2)COC(=O)[C@]3(O)CC`: the Potency was 0.001 µM (active).

Turning to `CCC[C@H](NC(=O)C(C#N)=Cc1cccc(Br)n1)c1ccccc1`, the Potency was 0.526 µM (active).

Turning to `CC(NCc1ccc2c(c1)nc(NC(=O)c1ccc(-c3cn[nH]c3)s1)n2CC(C)(C)O)C(C)(C)C` (stereo not given), the Potency is 0.148 µM (active).

As for `CNC(=O)c1c(F)cccc1Nc1nc(Nc2cc3c(cc2OC)CCN3C(=O)CN(C)C)nc2[nH]ccc12`, the Potency is 0.105 µM (active).

As for `CC(C)CC(=O)Nc1n[nH]c2c1CN(C(=O)C1CCN(C)CC1)C2(C)C`, the Potency was 1.66 µM (active).

As for `COc1cc2c(cc1-c1c(C)noc1C)ncc1[nH]c(=O)n([C@H](C)c3ccccn3)c12`, the Potency is 18.7 µM (active).

Take `COc1cc(=C2C=c3ccccc3=N2)[nH]c1=Cc1[nH]c(C)cc1C`: the Potency is 1.48 µM (active).

For `Nc1nc(Nc2ccc(S(N)(=O)=O)cc2)nn1C(=O)c1c(F)cccc1F`, the Potency was 3.32 µM (active).

`NC(=O)c1c(OCc2c(F)cc(Br)cc2F)nsc1NC(=O)NCCCCN1CCCC1`: the Potency is 8.33 µM (active).

Regarding `CCOC(=O)C1=C(C)NC2=C(C(=O)CC(C)(C)C2)C1c1ccc(-c2ccccc2)cc1` (stereo not given), the Potency was 3.72 µM (active).

For the molecule `Nc1cc(C(F)(F)F)c(-c2cc(N3CCOCC3)nc(N3CCOCC3)n2)cn1`, the Potency was 0.59 µM (active).

For the molecule `O=C(Nc1cn[nH]c1-c1nc2ccc(CN3CCOCC3)cc2[nH]1)NC1CC1`, the Potency is 0.332 µM (active).

On to `C[C@@]12O[C@@H](C[C@]1(O)CO)n1c3ccccc3c3c4c(c5c6ccccc6n2c5c31)CNC4=O`, for which the Potency is 0.0662 µM (active).

As to `CNC(=O)c1cc(Oc2ccc(NC(=O)Nc3cc(C(C)(C)C)nn3-c3ccc4ncccc4c3)c(F)c2)ccn1`, the Potency was 6.62 µM (active).

`O=C(CCCCCCC(=O)Nc1ccc([C@H]2O[C@@H](CSc3nc(-c4ccccc4)c(-c4ccccc4)o3)C[C@@H](c3ccc(CO)cc3)O2)cc1)NO`: the Potency was 8.33 µM (active).

With `O=C(NCCCNc1nc(Nc2cccc(NC(=O)N3CCCC3)c2)ncc1I)c1cccs1`, the Potency was 1.87 µM (active).

For `NC1(Cc2ccc(Cl)cc2)CCN(c2ncnc3[nH]ccc23)CC1`, the Potency is 5.9 µM (active).

On to `CC(C)[C@H](C(=O)Nc1ccc(C(=O)NO)cc1)c1ccccc1`, for which the Potency was 0.418 µM (active).

For the molecule `COC(=O)Nc1ccc(-c2nc(N3CCOCC3)c3cnn(C4CCN(Cc5cccnc5)CC4)c3n2)cc1`, the Potency was 23.5 µM (active).

For `C#Cc1cccc(Nc2ncnc3cc(OC)c(OCCCCCCC(=O)NO)cc23)c1`, the Potency is 0.148 µM (active).

Regarding `CCC1=C[C@@H]2CN(C1)Cc1c([nH]c3ccccc13)[C@@](C(=O)OC)(c1cc3c(cc1OC)N(C)[C@@H]1[C@@](O)(C(=O)OC)[C@H](OC(C)=O)[C@]4(CC)C=CCN5CC[C@]31[C@@H]54)C2`, the Potency is 0.166 µM (active).

On to `CN1CCN(Cc2ccc(NC(=O)Nc3ccc(Oc4cc(NC(=O)C5CC5)ncn4)cc3)cc2C(F)(F)F)CC1`, for which the Potency is 0.526 µM (active).

`C=CC(=O)Nc1cc2c(Nc3ccc(F)c(Cl)c3)ncnc2cc1OCCCN1CCOCC1`: the Potency is 0.296 µM (active).

On to `O=C(Cc1ccc(-c2ccc(OCCN3CCOCC3)cc2)cn1)NCc1ccccc1`, for which the Potency was 0.001 µM (active).

In the case of `CC(C)c1ccc(Cn2ccc3c4c(N)nc(NC5CC5)nc4ccc32)cc1`, the Potency is 1.66 µM (active).

For the molecule `COCCOc1ccc2c(c1)ncn2-c1ccc2cccc(N3CCC(N)CC3)c2n1`, the Potency is 0.469 µM (active).

With `Cc1ccc(-c2ncn(-c3ccc(Nc4nccc(-c5cccc(N6CCOCC6)c5)n4)cc3)n2)cn1`, the Potency is 0.132 µM (active).

`CC[C@@]1(O)C(=O)OCc2c1cc1n(c2=O)Cc2cc3cc(O)ccc3nc2-1`: the Potency is 0.0105 µM (active).

Consider `c1cc(-c2cnn3cc(-c4ccc(OCCN5CCCCC5)cc4)cnc23)ccn1`, for which the Potency was 2.09 µM (active).

Regarding `CC(C)c1cnn2c(NCc3ccccc3)cc(N[C@@H](CO)[C@H](O)CO)nc12`, the Potency is 0.235 µM (active).

For the molecule `C[C@@H](Oc1cc(-c2cnn(C3CCNCC3)c2)cnc1N)c1c(Cl)ccc(F)c1Cl`, the Potency was 3.32 µM (active).

With `COc1cccc2nc(-c3cccs3)nc(NN3C(=O)C=C(C)C3=O)c12`, the Potency was 0.0264 µM (active).
